Test results published in the supplement of paper PMC10338343.
± gives the standard deviation.

Experiments:
[1] = system: MILI (PIWIL2) piRISC loaded with piRNA #1 (26 nt); assay: pre-steady-state target cleavage rate (min^-1); guide: piRNA #1 5'p-UGAGGUAGUAGGUUGUAUAGUAUCCA; higher = faster piRNA-guided slicing of the target; conditions: auxiliary factor: 500 nM mouse GTSF1
Procedure, shortened: (§1)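 The method was Cleave-'n-Seq, in which uncleaved targets from a transcribed, DNA-blocked target RNA library were sequenced after exposure to active affinity-purified piRISC carrying one synthetic guide, with or without GTSF1 partner protein. Reactions contained 0.1 nM library, 1 nM piRISC and, where present, 500 nM GTSF1 in HEPES–potassium acetate buffer at 33 °C for 0–8 or 0–960 min. Reads were normalised to depth and to weakly complementary targets, three trials were pooled, and k3 was capped at 0.0001 min^-1. The pre-steady-state cleavage rate came from a burst-and-steady-state fit.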

[2] = system: EfPiwi piRISC loaded with piRNA #1 (26 nt); assay: pre-steady-state target cleavage rate (min^-1); auxiliary factor: 500 nM Ephydatia muelleri Gtsf1; guide: piRNA #1 5'p-UGAGGUAGUAGGUUGUAUAGUAUCCA; MIWI and MILI are mouse PIWI proteins and EfPiwi is from a freshwater sponge; tags in brackets are library labels; higher = faster piRNA-guided slicing of the target
Procedure, shortened: as §1

Sequence | pre-steady-state target cleavage rate [1] | pre-steady-state target cleavage rate [2]
GGAGUGGGUACUAUACAACCUACUACCUCA | 0.148 ± 0.01 | 0.00924 ± 0.0037
GGAGACGAUACUAUACAAGCUACUUCCUCA | 0.167 ± 0.016 | 0.00404 ± 0.0021
GGAGAGGAUACUAUACAUCGUACUACCUCA | 0.0374 ± 0.0069 | 0.00364 ± 0.0019
GGAGACGAUUCUAUACAACCUACUACCACA | 0.219 ± 0.015 | 0.00382 ± 0.0024
GGAGACCAUACAUAUACAACCUACUACCUCA | 0.101 ± 0.013 | 0.0645 ± 0.025
GGAGACCUAACUAUACAAGCUAGUACCUCA | 0.0871 ± 0.019 | 0.00423 ± 0.0037
GGAGUGGAUACUUUACUACCUACUACCUCA | 0.16 ± 0.01 | 0.00437 ± 0.0036
GGAGACCUAUCUAUACAACCUACUACCCCA | 0.123 ± 0.02 | 0.00444 ± 0.0032
GGAGACGAUACUAAUACAACCUACUACCUCA | 0.134 ± 0.01 | 0.0773 ± 0.031
GGAGAGGAUACUAUUCAACCUACUUCCUCA | 0.0111 ± 0.0046 | 0.00313 ± 0.0024
GGAGUGGAUUCUAUACAACCUACUACGUCA | 0.0598 ± 0.0076 | 0.0027 ± 0.0024
GGAGAGGAUACUAUACAACCUACUACCUCG [g2:g25:cont:t1G] | 0.175 ± 0.015 | 0.143 ± 0.048
GGAGAGGAUACUAAACAUCCUACUACCUCA | 0.276 ± 0.022 | 0.00524 ± 0.0024
GGAGAGGAUACUUUACAACGUACUACCUCA | 0.018 ± 0.0029 | 0.00409 ± 0.0016
GGAGACGAUACUAUACAAGCUACUACCACA | 0.311 ± 0.016 | 0.00387 ± 0.0017
GGAGACCUUACAUAUACAACCUACUACCUCA | 0.0595 ± 0.012 | 0.00546 ± 0.0041
GGAGACCUAUCAUAUACAACCUACUACCUCA | 0.0423 ± 0.0085 | 0.0103 ± 0.0048
GGAGACGAUACAAUACAUCCUACUACCUCA | 0.312 ± 0.016 | 0.00286 ± 0.0019
GGAGACCUAACUAUAACAACCUACUACCUCA | 0.0743 ± 0.018 | 0.00912 ± 0.005
GGAGACCAUACUAUACAACCUACUACGAGA | 0.0759 ± 0.019 | 0.00579 ± 0.0027
